Compound activity deposited in PubChem BioAssay by several laboratories.
Shown are actives, neighbours in structure and some others; about 10% of the full set was active somewhere.
ROMK primary = modulates human ROMK potassium channel activity | 130,000 compounds, 2% hits | P48048 | B-score at 10 µM | Tet-inducible ROMK, thallium flux fluorescence; actives lie on both sides;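 active = signal ratio slope over the read window, or its plate-corrected B-score, at least 3 SD from the plate mean, either direction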;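 also: B-score of the F/F0 ratio slope over 7 to 12 s after thallium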
L major viab = reduces viability of Leishmania major promastigotes. resazurin fluorescence viability. inhibition, % at 10 µM. 200,000 compounds, 9% hits. AID 1063; in the data active = inhibition above about 50%;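 also: promastigotes grown with compound for 44 hours at 28 °C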
Insulin prom inh = TRM-6 insulin promoter activity inhibition; 130,000 compounds, 0.9% hits; AID 1273; inhibition, % at 2 µM; TRM-6 cells (human fetal islet line), insulin promoter-eGFP reporter, imaging; reporter expression induced with tamoxifen;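 active = inhibition above the mean plus 3 SD, with well images judged a real hit on visual review, cut at about 60% in these data, passing the limit was not always enough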
HCT116 PTEN-null = growth suppressors of cells with PTEN tumor suppressor deletion; HCT116 PTEN-null viability, CellTiter-Glo, 60 h; stronger effect = lower value; viability, % at 10 µM; 140,000 compounds, 1.2% hits;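 active = viability at or below a set limit, 4 SD under the median of all tested compounds, cut at about 3.7% in these data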;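 also: PTEN knockout HCT116 line with beta catenin targeted HCT116 as companion control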
p97 inhibitor = inhibitors of human p97 ATPase | P55072 | recombinant p97 ATPase, Kinase-Glo ATP luminescence, 3 h | inhibition, % at 8 µM | 220,000 compounds, 0.42% hits | AID 1481; in the data active = inhibition above about 15%;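 also: 0% = DMSO vehicle and 100% = wells lacking enzyme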
Target sequence (P55072 whole entry, looked up): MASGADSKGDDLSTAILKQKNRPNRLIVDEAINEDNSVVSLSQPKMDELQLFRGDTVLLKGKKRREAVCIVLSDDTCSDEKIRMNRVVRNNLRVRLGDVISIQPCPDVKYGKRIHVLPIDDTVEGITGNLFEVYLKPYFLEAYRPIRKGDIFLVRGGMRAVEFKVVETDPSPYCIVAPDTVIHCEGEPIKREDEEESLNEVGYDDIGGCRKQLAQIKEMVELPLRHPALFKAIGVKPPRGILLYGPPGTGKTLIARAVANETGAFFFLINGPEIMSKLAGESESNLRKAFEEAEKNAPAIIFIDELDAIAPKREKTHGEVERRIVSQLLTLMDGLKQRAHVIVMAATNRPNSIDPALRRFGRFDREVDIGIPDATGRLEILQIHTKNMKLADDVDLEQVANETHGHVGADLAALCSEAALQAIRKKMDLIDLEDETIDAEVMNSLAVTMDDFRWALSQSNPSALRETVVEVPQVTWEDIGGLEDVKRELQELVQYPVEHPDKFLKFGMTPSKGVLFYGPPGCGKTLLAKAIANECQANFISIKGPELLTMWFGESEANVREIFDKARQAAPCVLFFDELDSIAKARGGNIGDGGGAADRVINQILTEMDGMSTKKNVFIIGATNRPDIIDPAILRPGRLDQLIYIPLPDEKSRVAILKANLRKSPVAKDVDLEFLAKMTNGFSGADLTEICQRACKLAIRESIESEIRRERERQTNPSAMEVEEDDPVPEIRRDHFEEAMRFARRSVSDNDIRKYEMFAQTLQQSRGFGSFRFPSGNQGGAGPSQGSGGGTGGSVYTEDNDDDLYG
bCat KO growth = beta-catenin-lacking colon tumor cell growth suppression. 140,000 compounds, 1.5% hits. HCT116 beta-catenin knockout viability, CellTiter-Glo, 60 h; stronger effect = lower value. viability, % at 10 µM;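 active = viability at or under a set limit, the compound median less 4 SD, cut at about 6% in these data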;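 also: 0% = Hyamine 1622 control at 20 µM and 100% = untreated cell control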
* hit, by the source's call; ? = inconclusive; / = not tested or not shown.

SMILES	ROMK primary	L major viab	Insulin prom inh	HCT116 PTEN-null	p97 inhibitor	bCat KO growth
CCC(C)N1C(=O)/C(=C\c2ccc(N3CCCCCC3)cc2)C(=O)NC1=S (stereo not given)	0.33	93*	0	91	-5	89
CC(C)OC(=O)Nc1ccc(N=C(N)N[N+](=O)[O-])cc1	0.22	3	6	/	-2	/
O=C(c1ccccc1)c1cn(CC(=O)N2CCCc3ccccc32)c2ccccc12	-0.53	95*	-3	93	1	96
O=C1C2CCN(CC2)C1Cc1ccccc1O (stereo not given)	/	-6	-12	104	-2	100
CC(C)(C)N1Cc2ccccc2C1=N	0.94	-2	17	98	1	87
CCN(CC)c1ccc(N=Cc2c(O)n(-c3cc(OC)ccc3OC)c(=O)[nH]c2=O)cc1	0.46	21	/	24	3	3.0*
CCNC(=O)[C@H]1O[C@@H](n2cnc3c(N)ncnc32)[C@H](O)[C@@H]1O	/	/	/	/	3	/
COC(=O)C(O)(c1ccc(N(C)S(=O)(=O)c2ccccc2)cc1)C(F)(F)F (stereo not given)	/	100*	/	98	-8	94
CC(C)c1ccc(C2N3CCCN23)cc1 (stereo not given)	0.92	-9	/	91	4	96
COc1ccc(OCC(=O)N2CCN(CC3CC4C=CC3C4)CC2)cc1 (stereo not given)	-0.42	87*	/	92	-9	92
Cc1ccc(Cl)cc1N1CCN(CCN)CC1	/	100*	-12	58	1	52
COc1ccc(OC)c(CN2CCCC(C(=O)c3sccc3C)C2)c1 (stereo not given)	/	/	/	/	3	/
COc1ccc(C2NCc3ccc4c(c3-n3cccc32)OCO4)cc1O (stereo not given)	/	74*	-49	17	-2	12
CCN1C(=O)/C(=C/c2ccc3c(c2)CCN3CCCCl)C(=O)NC1=S	-0.85	100*	4	36	6	38
CCOC(=O)C(O)(c1ccc(N(CC)C(=O)COc2ccccc2)cc1)C(F)(F)F (stereo not given)	/	65*	40	95	-2	95
Fc1ccc(C2=CCN(C(c3cccs3)c3nnnn3CCc3ccccc3)CC2)cc1 (stereo not given)	/	100*	-43	67	-3	77
CN1CCC(N(C)c2ncnc3ccc(Br)cc23)CC1	-0.36	52*	?	94	5	84
Oc1ccc2ccccc2c1CN1CC=C(c2ccccc2)CC1	0.47	4	17	/	6	/
CC(=O)N(C1=NCCCS1)c1ccccc1Cl	-0.77	69*	8	/	-4	/
COc1ccc(Cl)cc1C(=O)C1CCCN(Cc2cnc(C)s2)C1 (stereo not given)	-0.49	78*	/	/	0	/
CN1/C(=C\C=Nc2ccccc2)C(C)(C)c2ccccc21	-1.4	98*	/	56	4	69
CC(=NCCC1=CCCCC1)c1c(O)[nH]c(=O)[nH]c1=O	0.021	-1	36	69	7	86
CCCCCCC(=O)c1c(O)n(-c2ccccc2OC)c(=O)[nH]c1=O	0.38	-6	-63	104	1	89
CCn1ncc(/C=C2/CC3C4CC=C5CC(O)CCC5(C)C4CCC3(C)C2=O)c1C (stereo not given)	/	-7	39	/	0	/
CC1(C)N2CC3([N+](=O)[O-])CN1CC([N+](=O)[O-])(C2)C3	0.34	/	/	/	5	/
SMILES	ROMK primary	L major viab	Insulin prom inh	HCT116 PTEN-null	p97 inhibitor	bCat KO growth
C=Cn1ccnc1P(=S)(c1nccn1C=C)C1CCCCC1	/	10	-45	98	1	92
Cc1cccc(N2C(=O)NC(=O)/C(=C\c3cccn3-c3ccc(Cl)cc3)C2=O)c1	/	47	-52	28	1	41
CCOC(=O)C(=CNc1ccc(C(O)(C(=O)OCC)C(F)(F)F)cc1C)C(=O)OCC (stereo not given)	/	55*	-33	57	-1	70
CCN(CC)c1ccc(N=Cc2c(O)n(CCc3ccc(OC)c(OC)c3)c(=O)[nH]c2=O)cc1	/	40	/	15	-1	2.7*
O=Cc1cn(Cc2cccc(F)c2)c2ccccc12	-1.9	59*	8	59	1	69
Cc1cccc(OP(=O)(Nc2ccc(F)cc2)Oc2cccc(C)c2)c1	0.054	28	/	/	-8	/
C=CCn1c(O)c(/C=N/N2CCCCC2c2cccnc2)c(=O)[nH]c1=S (stereo not given)	/	-5	/	103	0	94
CN(C(=O)Oc1ccc(C(=O)c2ccc(Cl)cc2)cc1)c1ccccc1	0.79	56*	-3	91	2	91
O=C(c1cc2cc3ccc(Cl)cc3nc2o1)N1CCC2(CC1)OCCO2	/	-4	84*	90	4	90
CCCCCCn1c(O)c(C(C)=NC)c(=O)[nH]c1=O	0.038	0	-36	92	-5	110
CN(C)C(=O)Oc1ccc(OC(=O)c2ccccc2)cc1	/	-3	/	93	-10	92
CC(=O)N1N=C2C3CCN(CC3)C2C1c1ccc(C)cc1 (stereo not given)	-1.1	-8	12	94	1	101
CN1CCN(c2ncnc3ccc(Br)cc23)CC1	-0.17	4	/	99	-2	98
Cc1csc(=N)n1Cc1ccccc1	1	14	/	99	-2	93
O=C(NCCO)c1nsnc1NCCCl	-0.3	-5	37	/	6	/
OC1(c2ccccc2F)CC2CCC(C1)N2CCN1CCOCC1 (stereo not given)	0.22	52*	/	105	5	100
Cc1ccc(C(=O)N[C@@H](C)CN2C3=NC[C@@H](Cc4ccccc4)N3C[C@H]2Cc2ccc(O)cc2)cc1Br	/	52*	/	/	6	/
CCOC(=O)C(O)(c1ccc(N=c2ccccn2C)cc1)C(F)(F)F (stereo not given)	/	/	/	/	-2	/
COC(=O)C(O)(c1ccc(NC(=O)c2cccs2)c(C)c1)C(F)(F)F (stereo not given)	/	/	/	/	-6	/
Cc1ccsc1C(=O)C1CCCN(Cc2cnn(C)c2)C1 (stereo not given)	1.3	34	/	/	1	/
CCCCN1C(=O)/C(=C/c2ccc(N3CCCCCC3)cc2)C(=O)NC1=S	/	59*	/	90	6	90
C/C(=N\Nc1ccccc1)c1c(O)n(C)c(=O)n(C)c1=O	/	76*	/	104	8	108
Cc1cccn2c(=O)c3c(nc12)N1CCc2ccccc2C1C1(C3)C(=O)NC(=O)N(C)C1=O (stereo not given)	-1.2	50*	-14	89	-2	92
COc1cccc(OCC(=O)N2CCN(C)CC2)c1	0.76	-7	3	117	-1	112
c1cncc(C2CCCCN2Cc2ccc3c(c2)OCO3)c1 (stereo not given)	-0.8	18	/	89	3	88
COc1cc2c(cc1OC)C(C(=O)N(C)C1CCCCC1)C1CCCCN1C2=O (stereo not given)	/	59*	-44	92	3	89
CC(C)OP(=O)(OC(C)C)C(NCc1ccccc1)c1ccccc1 (stereo not given)	-0.16	13	/	/	1	/
